From PubChem BioAssay (NCATS) come the findings set out here.

Molecules are shown by their SMILES. Results filed as inconclusive are left out. Calls of active or inactive are those of the source. Calls follow the shape of the dose curve; as a rule, active = well fitted inhibition curve with a large enough effect; inconclusive = small, poorly fitted or top-dose-only effect; inactive = flat fitted curve, though single readings scatter.
% is scaled to controls: 0 for no effect and ±100 for the full control effect.

In one assay the test system is HEK293T. The assay is described as follows: qHTS assay to identify novel small-molecules to repurpose for Merkel cell carcinoma treatment (AID 1296009). Also: nearly all actives have a fitted effect of over 60% in size. Particulars: MCC and control cell lines, CellTiter-Glo viability, 72 h; at 44.8 µM (top of the series) unless noted. Put shortly:
(§1)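 Cell viability measured by CellTiter-Glo following 72 hr compound treatment at 37 degree celsius, with NPC and MIPE libraries tested in 8- and 11-point concentration series.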
(In general: In qHTS, concentration-response curves come from the screen itself.)
Take `O=C1c2ccccc2C(=O)C1C(=O)C(c1ccccc1)c1ccccc1`: the compound was called inactive. The same measure, in the same setting: as for `COc1cc(OC)c(OC)cc1C=O`, the entry is “inactive [at 92 µM]”. `CC(C)(N)Cc1ccccc1Cl`: the result was inactive.

For the compound `CC(C)c1cccc(C(C)C)c1O`, the outcome was inactive. The same measure, in the same setting: the entry for `CC(=O)C1CCOC1=O` (configuration not stated) is “inactive”. On the same count and under the same terms, as for `CC(C)(C)NCC(O)c1cc(Cl)c(N)c(C(F)(F)F)c1` (configuration not stated), the entry is “inactive”; as for `Clc1ccccc1N1CCNCC1`, “inactive”. As for `Nc1ccccc1`, the result was inactive. On the same count and under the same terms, the entry for `O=C1OC(c2ccc(O)c(S(=O)(=O)O)c2)(c2ccc(O)c(S(=O)(=O)O)c2)c2c(Br)c(Br)c(Br)c(Br)c21` is “inactive”. On the same count and under the same terms, the entry for `CC(NC(C)(C)C)C(=O)c1cccc(Cl)c1` (configuration not stated) is “inactive”; for `Oc1ccc(Cl)cc1` it is “inactive”; for `O=C1c2ccccc2C(=O)c2ccccc21` it is “inactive [at 17.4 µM]”. Turning to `COC(=O)[C@@H](N)CCCN/C(N)=N/[N+](=O)[O-]`, the result was inactive. On the same count and under the same terms, as for `CN1C(=O)CCS(=O)(=O)C1c1ccc(Cl)cc1` (configuration not stated), the entry is “inactive”.

`ClCCN1CCCC1`: the compound was called inactive.

The subject of a further assay is MCC-13. The description is as above. The conditions noted are these: MCC and control cell lines, CellTiter-Glo viability, 72 h; series mostly up to 46 µM; activity change, negative = cytotoxicity: at the top concentration. Summed up: as §1
In general terms: In ATP-based viability assays light output follows the ATP content of the culture.
For the compound `O=C1c2ccccc2C(=O)C1C(=O)C(c1ccccc1)c1ccccc1`, the “activity change, negative = cytotoxicity” value was -5.81% (inactive). As for `COc1cc(OC)c(OC)cc1C=O`, the compound was called inactive. On to `CC(C)(N)Cc1ccccc1Cl`, for which the “activity change, negative = cytotoxicity” value is 26% (inactive). In the case of `CC(C)c1cccc(C(C)C)c1O`, the outcome was inactive. As for `CC(C)N(CCC(C(N)=O)(c1ccccc1)c1ccccn1)C(C)C` (configuration not stated), the “activity change, negative = cytotoxicity” value was -0.949% (inactive).

`C=CCC1(C(C)CC)C(=O)NC(=O)NC1=O` (configuration not stated): the “activity change, negative = cytotoxicity” value was 3.83% (inactive). Same read-out and setting: the figure for `COc1cccc([C@@]2(O)CCCC[C@@H]2CN(C)C)c1` is 11.7% (inactive). Still for that read-out and setting: as for `C[N+]1(CCF)[C@@H]2CC[C@H]1CC(OC(=O)C(O)(c1ccccc1)c1ccccc1)C2` (some centres not stated), the figure is 12% (inactive); as for `CCCCCCCCCC(=O)O[C@H]1CC[C@H]2[C@@H]3CCC4=CC(=O)CC[C@@H]4[C@H]3CC[C@]12C`, -1.91% (inactive).

With `O=C(O)CCCc1ccc(N(CCCl)CCCl)cc1`, the compound was called inactive.

As to `O=c1oc2ccccc2c(O)c1Cc1c(O)c2ccccc2oc1=O`, the “activity change, negative = cytotoxicity” value is 11.4% (inactive). The same measure, in the same setting: as for `CC(=O)C1CCOC1=O` (configuration not stated), the figure is 3.26% (inactive); as for `O=C(O)c1ccc(=O)[nH]c1`, 20.7% (inactive). On to `CCOC(=O)CC(SP(=S)(OC)OC)C(=O)OCC` (configuration not stated), for which the compound was called inactive. Turning to `CC(C)(C)NCC(O)c1cc(Cl)c(N)c(C(F)(F)F)c1` (configuration not stated), the “activity change, negative = cytotoxicity” value is 7.12% (inactive). On the same count and under the same terms, as for `C[C@]12CC[C@H]3[C@@H](CCC4=CC(=O)CC[C@@H]43)[C@@H]1CC[C@@H]2OC(=O)CCc1ccco1`, the figure is -1.45% (inactive); as for `Clc1ccccc1N1CCNCC1`, 16.8% (inactive). On the same count and under the same terms, as for `CN1CC[C@]23c4c5ccc(O)c4O[C@H]2[C@@H](O)C=C[C@H]3[C@H]1C5`, the figure is -16.6% [at 92.7 µM] (inactive); as for `NNc1ccccc1`, 8.02% (inactive); as for `Nc1ccccc1`, 11.2% (inactive). The same measure, in the same setting: the figure for `O=C1OC(c2ccc(O)c(S(=O)(=O)O)c2)(c2ccc(O)c(S(=O)(=O)O)c2)c2c(Br)c(Br)c(Br)c(Br)c21` is 7.71% (inactive). As for `CC(NC(C)(C)C)C(=O)c1cccc(Cl)c1` (configuration not stated), the compound was classed as inactive.

For `COc1ccc2c3c1O[C@H]1[C@H](O)CC[C@H]4[C@@H](C2)N(C)CC[C@@]341`, the “activity change, negative = cytotoxicity” value is 1.31% [at 92.7 µM] (inactive). On the same count and under the same terms, as for `C#CC(O)(C=CCl)CC` (configuration not stated), the figure is 11.6% (inactive); as for `C[C@]12CC[C@@H]3c4ccc(OC(=O)N(CCCl)CCCl)cc4CC[C@H]3[C@@H]1CC[C@@H]2OP(=O)(O)O`, 0.712% (inactive). Same read-out and setting: as for `O=c1[nH]c2ccccc2n1C1CCNCC1`, the figure is 4.26% (inactive); as for `Oc1ccc(Cl)cc1`, -8.98% (inactive).

As for `NC(=O)c1cc([N+](=O)[O-])cc([N+](=O)[O-])c1`, the “activity change, negative = cytotoxicity” value was -2.44% (inactive). Still for that read-out and setting: the figure for `O=C1c2ccccc2C(=O)c2ccccc21` is -0.116% [at 16.1 µM] (inactive); for `CCc1cc2c(s1)-n1c(C)nnc1CN=C2c1ccccc1Cl` it is 25.1% (inactive); for `CN1CC[C@]23c4c5ccc(O)c4O[C@H]2[C@@H](O)CC[C@H]3[C@H]1C5` it is -14.2% [at 92.7 µM] (inactive). `C=CCN1C[C@H](C)N([C@H](c2ccc(C(=O)N(CC)CC)cc2)c2cccc(OC)c2)C[C@H]1C`: the “activity change, negative = cytotoxicity” value was 14.5% (inactive).

On to `COC(=O)[C@@H](N)CCCN/C(N)=N/[N+](=O)[O-]`, for which the “activity change, negative = cytotoxicity” value was -10.3% (inactive). Same read-out and setting: the figure for `CC(=O)OCC1=C(C(=O)O)N2C(=O)[C@@H](N)[C@H]2SC1` is -8.39% [at 16.1 µM] (inactive); for `C[C@]12CC[C@H]3[C@@H](CCC4=CC(=O)CC[C@@H]43)[C@@H]1CC[C@@H]2OC(=O)CCC1CCCCC1` it is -18.5% (inactive). As to `CN1C(=O)CCS(=O)(=O)C1c1ccc(Cl)cc1` (configuration not stated), the result was inactive. For the compound `ClCCN1CCCC1`, the “activity change, negative = cytotoxicity” value is 10.1% (inactive).
